Assay [1] is described as follows: qHTS assay to identify small molecule antagonists of the estrogen receptor alpha (ER-alpha) signaling pathway using the BG1 cell line in the presence of 0.1 nM 17-beta-estradiol - cell viability counter screen (AID 1259241). Note: nearly all actives have a fitted effect of over 40% in size. The gist of the method:
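CellTiter-Fluor read (30 min, 37C) on ER-alpha/ERE-luc VM7Luc4E2 cells; 22 hr compound treatment; agonist 0.1 nM E2 final; same-well multiplex.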

Assay [2] is described as follows: qHTS assay to identify small molecule antagonists of the androgen receptor (AR) signaling pathway using the MDA cell line in the presence of 0.5 nM R1881 - cell viability counter screen (AID 1259242). Note: nearly all actives have a fitted effect of over 45% in size. The gist of the method: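 Counter screen for cytotoxicity run in the same wells as the AR antagonist reporter screen: MDA-kb2 cells were treated 16 hr with test compounds and 0.5 nM R1881, then live-cell protease activity was measured by fluorescence.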

Assay [3] deals with Estrogen receptor (Homo sapiens) (UniProt P03372). The assay can be described thus: qHTS assay to identify small molecule antagonists of the estrogen receptor alpha (ER-alpha) signaling pathway using the BG1 cell line in the presence of 0.1 nM 17-beta-estradiol (AID 1259244). Note: nearly all actives have a fitted effect of over 50% in size. Note: potency is the fitted concentration of half-maximal effect. A digest of the protocol:
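Cells: VM7Luc4E2, endogenous ER-alpha, 4x ERE-luc stable. Pre-culture 5 d, phenol red-free, charcoal-stripped FBS. Plated 24 h, compound + E2 0.1 nM final, 22 h 37C/5% CO2. Readout ONE-Glo luminescence.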
In general terms: Quantitative high-throughput screening tests each substance at several concentrations.

Assay [4] can be described thus: qHTS assay to identify small molecule HDAC inhibitors (AID 1259364). Note: nearly all actives have a fitted effect of over 45% in size. Note: potency is the fitted concentration of half-maximal effect. A digest of the protocol:
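Luminescence from a cell-permeant luminogenic class I/II HDAC substrate reports endogenous deacetylase activity in intact HCT-116 cells treated with compounds for 2 h.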

Assay [5] is described as follows: qHTS assay to identify small molecule HDAC inhibitors - cell viability counter screen (AID 1259365). Note: series mostly up to about 92 µM; nearly all actives have a fitted effect of over 50% in size. A digest of the protocol: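 To flag cytotoxic hits, 1,500 wild-type HCT-116 cells per well, plated the day before, receive test compounds for 2hr at 37 C before CellTiter-Glo reagent and a luminescence read.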
Assay [6] in a line: qHTS assay to identify small molecule agonists of the sonic hedgehog signaling (Shh) pathway - cell viability counter screen (AID 1259366). Note: nearly all actives have a fitted effect of over 50% in size. The gist of the method: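 Fluorescence from CellTiter-Fluor reports live cells in this counter screen. NIH/3T3-derived Gli1-Luc reporter cells receive test compounds for 24hr at 37C; reagent goes in at 23hr.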
The nature of assay [7]: qHTS assay to identify small molecule antagonists of the sonic hedgehog signaling (Shh) pathway - cell viability counter screen (AID 1259367). Note: nearly all actives have a fitted effect of over 55% in size. The gist of the method:
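After a 4 hr settling period, 3T3 Gli1-Luc cells were treated with DMSO-dissolved chemicals and conditioned medium, kept 24 hr at 37C in 5% CO2, and assayed for viability by CellTiter-Fluor fluorescence following 1 hr reagent incubation.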

Assay [8] in a line: qHTS assay to identify small molecule agonists of the sonic hedgehog signaling (Shh) pathway (AID 1259368; calls by dose curve;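 note: NIH/3T3-derived 3T3Gli1-Luc cells carrying a stable Gli1-driven firefly luciferase reporter; series mostly up to about 92 µM; nearly all actives have a fitted effect of over 15% in size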). A digest of the protocol:
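3T3Gli1-Luc (NIH/3T3 clone, stable Gli1-Luc); 4 hr pre-incubation, then cpd in DMSO 24 hr, 37 C/5% CO2; luciferase reagent 30 min RT; luminescence.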

Results filed as inconclusive are left out. Calls of active or inactive are those of the source. Unless noted, calls come from the whole dose curve; as a rule, active = well fitted curve in the direction sought with a large enough effect in the repeat runs; inconclusive = weak or mixed curves; inactive = no such curve, though single readings can be large; an effect the other way counts as inactive or inconclusive.

Chain of Estrogen receptor (Homo sapiens) (P03372 whole entry, looked up): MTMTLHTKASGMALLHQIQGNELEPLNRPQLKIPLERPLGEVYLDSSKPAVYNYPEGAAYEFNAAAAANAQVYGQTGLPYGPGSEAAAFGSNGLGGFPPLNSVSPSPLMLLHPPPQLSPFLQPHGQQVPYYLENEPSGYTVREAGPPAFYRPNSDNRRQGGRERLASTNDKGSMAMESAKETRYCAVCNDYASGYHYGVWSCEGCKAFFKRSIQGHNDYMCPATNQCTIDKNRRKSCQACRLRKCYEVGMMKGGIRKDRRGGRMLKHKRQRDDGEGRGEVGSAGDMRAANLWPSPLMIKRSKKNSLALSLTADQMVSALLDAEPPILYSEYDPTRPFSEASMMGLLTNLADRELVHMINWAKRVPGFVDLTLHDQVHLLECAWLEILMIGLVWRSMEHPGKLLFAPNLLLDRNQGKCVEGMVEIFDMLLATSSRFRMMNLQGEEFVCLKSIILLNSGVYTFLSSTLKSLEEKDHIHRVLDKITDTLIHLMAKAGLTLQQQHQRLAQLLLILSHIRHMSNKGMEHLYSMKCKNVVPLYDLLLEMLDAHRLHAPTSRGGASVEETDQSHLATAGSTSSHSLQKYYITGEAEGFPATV

Consider `CC1CC(=O)NN=C1c1ccc(NCC(C)(C)NCC(O)COc2cc(Cl)ccc2C#N)cc1` (configuration not stated), for which the Potency result in assay [1], in assay [2], in assay [3], in assay [4], in assay [5] and in assay [6] was “inactive” each time. In addition, the Potency entry in assay [7] and in assay [8] was “inactive” in each case.
With `CCC(=O)OC/C=C/c1ccccc1`, the Potency entry in assay [1], in assay [2], in assay [3], in assay [4], in assay [5] and in assay [7] was “inactive” throughout. The Potency result in assay [8] is “inactive”.
In the case of `CC1=CC(O)CC(C)(C)C1` (configuration not stated), the Potency result in assay [1], in assay [2], in assay [3], in assay [4], in assay [5] and in assay [6] was “inactive” each time. Moreover, the Potency result in assay [7] and in assay [8] was “inactive” throughout.
As for `CC(COc1ccc(C(C)(C)C)cc1)OS(=O)OCCCl` (configuration not stated), the Potency result in assay [1], in assay [2], in assay [4], in assay [5], in assay [6] and in assay [7] was “inactive” each time. For the same molecule, the Potency entry in assay [8] was “inactive”. In addition, in assay [3], the Potency was 1.38 µM (active).
Consider `O=C(/C=C/c1ccccc1)OCCCc1ccccc1`, for which the Potency result in assay [1], in assay [2], in assay [3], in assay [4], in assay [5] and in assay [6] was “inactive” throughout. For the same molecule, the Potency result in assay [7] and in assay [8] was “inactive” each time.
As to `Nc1ccc(S(=O)(=O)O)c(N)c1`, the Potency result in assay [1], in assay [2], in assay [3], in assay [4], in assay [5] and in assay [6] was “inactive” each time. In addition, the Potency entry in assay [7] and in assay [8] was “inactive” throughout.
Consider `O=C1NCCN1`, for which the Potency result in assay [1], in assay [2], in assay [3], in assay [4], in assay [5] and in assay [6] was “inactive” throughout. Besides, the Potency entry in assay [7] and in assay [8] was “inactive” in each case.
On to `CC(CCO)CCc1ccccc1` (configuration not stated), for which the Potency entry in assay [1], in assay [2], in assay [3], in assay [4], in assay [5] and in assay [6] was “inactive” throughout. Besides, the Potency result in assay [7] and in assay [8] was “inactive” each time.
As for `O=C(CCCN1CCC(O)(c2ccc(Br)cc2)CC1)c1ccc(F)cc1`, the Potency entry in assay [1], in assay [2], in assay [3], in assay [4], in assay [5] and in assay [6] was “inactive” in each case. Further, the Potency entry in assay [7] and in assay [8] was “inactive” each time.
For the molecule `O=C(Nc1ccccc1)Nc1ccccc1`, the Potency result in assay [1], in assay [2], in assay [3], in assay [5], in assay [6] and in assay [7] was “inactive” throughout. For the same molecule, the Potency result in assay [8] is “inactive”. Besides, the Potency in assay [4] is 1.54 µM (active).
As for `c1ccc(COCc2ccccc2)cc1`, the Potency entry in assay [1], in assay [2], in assay [3], in assay [4], in assay [5] and in assay [6] was “inactive” in each case. The Potency entry in assay [7] and in assay [8] was “inactive” in each case.
As for `CC(C)CCCCCCOC(=O)CCCCC(=O)OCCCCCCC(C)C`, the Potency result in assay [1], in assay [2], in assay [3], in assay [4], in assay [5] and in assay [6] was “inactive” in each case. The Potency result in assay [7] and in assay [8] was “inactive” in each case.
As for `Oc1cc(O)c(Cl)cc1Cl`, the Potency result in assay [1], in assay [2], in assay [3], in assay [4], in assay [5] and in assay [6] was “inactive” each time. For the same molecule, the Potency result in assay [7] and in assay [8] was “inactive” in each case.
Consider `O=S1OCCO1`, for which the Potency entry in assay [1], in assay [2], in assay [3], in assay [4], in assay [5] and in assay [6] was “inactive” in each case. The Potency entry in assay [7] and in assay [8] was “inactive” in each case.
With `C=CC(C)(O)CCCC(C)CCCC(C)CCCC(C)C` (configuration not stated), the Potency entry in assay [1], in assay [2], in assay [3], in assay [4], in assay [5] and in assay [6] was “inactive” throughout. For the same molecule, the Potency entry in assay [7] and in assay [8] was “inactive” throughout.
Take `OC/C(Br)=C(\Br)CO`: the Potency entry in assay [1], in assay [2], in assay [3], in assay [4], in assay [5] and in assay [6] was “inactive” in each case. In addition, the Potency entry in assay [7] and in assay [8] was “inactive” in each case.
With `CCOC(=N)CC(=O)OCC`, the Potency result in assay [1], in assay [2], in assay [3], in assay [4], in assay [5] and in assay [6] was “inactive” in each case. Besides, the Potency result in assay [7] and in assay [8] was “inactive” each time.
Consider `CC(C)(CCl)c1ccccc1`, for which the Potency entry in assay [1], in assay [2], in assay [3], in assay [4], in assay [5] and in assay [7] was “inactive” each time. The Potency result in assay [8] was “inactive”.
Consider `Cc1nc2ccccc2s1`, for which the Potency result in assay [1], in assay [2], in assay [3], in assay [4], in assay [5] and in assay [6] was “inactive” throughout. For the same molecule, the Potency result in assay [7] and in assay [8] was “inactive” throughout.
On to `CCC(C)(O)CCC=C(C)C` (configuration not stated), for which the Potency result in assay [1], in assay [2], in assay [3], in assay [4], in assay [5] and in assay [6] was “inactive” in each case. Also, the Potency entry in assay [7] and in assay [8] was “inactive” each time.
Regarding `CC#N`, the Potency entry in assay [1], in assay [2], in assay [3], in assay [4], in assay [5] and in assay [6] was “inactive” in each case. The Potency entry in assay [7] and in assay [8] was “inactive” in each case.
As to `C/C=C/C=C/CCCCCCCO`, the Potency entry in assay [1], in assay [2], in assay [3], in assay [4], in assay [5] and in assay [8] was “inactive” in each case.

(Values after PubChem BioAssay (Tox21).)
